Data as given in PubChem BioAssay (EPA / NIEHS).
Values joined by “and” are separate entries in the source; they are usually repeats but may differ in a detail not shown here. Equal entries are not always repeated. Inconclusive results are not listed. A structure can be active in one record and inactive in another. Active and inactive are the calls of the source. The calls were made as follows, unless noted: active = hit-call score of the fitted dose curve at least 0.9, where 1 is the maximum; inactive = score below 0.9.

Tests used:
[1] = target: Myc proto-oncogene protein (Homo sapiens) (UniProt P01106); assay: ATG_Myc_CIS: Attagene CIS-FACTORIAL HepG2 Assay for human Myelocytomatosis (Myc) Proto-Oncogene Transcription Factor (AID 2282990); details: HepG2, Attagene cis-reporter transcription factor activity; actives raise or lower the signal
Outline: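 DMSO-normalised, bidirectionally fitted reporter mRNA signal. HepG2 cells transfected with cis reporter constructs, treated 24 h; transcripts detected by RT-PCR, 6-FAM primer extension and CE.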

[2] = ATG_NF_kB_CIS: Attagene CIS-FACTORIAL HepG2 Assay for human Nuclear Factor Kappa B (NF-kB) (AID 2282991); details: HepG2 Attagene cis-factorial NF-kB reporter mRNA; actives raise or lower the signal
Outline: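 HepG2, transient multi-reporter transfection, cis promoter elements (endogenous TFs). 24 h exposure. Total RNA → RT → PCR → 6-FAM label → HpaI → CE. Gain/loss vs DMSO.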

[3] = ATG_NRF2_ARE_CIS: Attagene CIS-FACTORIAL HepG2 Assay for human Nuclear Factor Erythroid 2 Related Factor 2 (NFR2) response to Antioxidant Response Elements (ARE) (AID 2282992); details: HepG2 Attagene ARE/NRF2 reporter, transcription factor activity; actives raise or lower the signal;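 as to AC50: reporter mRNA level measured by RT-PCR and capillary electrophoresis fluorescence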
Outline: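 Endogenous transcription factor activity in human liver HepG2 cells is tracked via a cis-element-driven reporter within a multiplexed set. mRNA induction is read by RT-PCR and capillary electrophoresis after 24 h, with DMSO as baseline.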

[4] = ATG_Oct_MLP_CIS: Attagene CIS-FACTORIAL HepG2 Assay for human Octamer-Binding Transcription Factor (Oct) (AID 2282993); details: HepG2 Attagene cis-factorial Oct reporter, mRNA; actives raise or lower the signal
Outline: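 Read-out: reporter mRNA via RT-PCR plus capillary electrophoresis of 6-FAM-labelled fragments. Transiently transfected HepG2, 24 h exposure, endogenous TF activity on cis elements. Gain or loss of signal fitted relative to DMSO.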

[5] = target: Cellular tumor antigen p53 (Homo sapiens) (UniProt P04637); assay: ATG_p53_CIS: Attagene CIS-FACTORIAL HepG2 Assay for human p53 Transcription Factor (AID 2282994); details: HepG2 p53 cis-element reporter, Attagene mRNA; actives raise or lower the signal
Outline: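 Steps: transfect HepG2 with multiplexed cis reporter constructs; dose chemicals 24 h; extract RNA, reverse-transcribe, PCR-amplify reporter sequences; FAM-label, HpaI-digest, resolve fragments by CE. Activity fitted both directions relative to DMSO.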

[6] = BSK_3C_TissueFactor: BioMAP Diversity Plus: 3C Assay for Tissue Factor Biomarker Activity (AID 2282997); details: BioMAP 3C HUVEC, tissue factor biomarker readout; actives raise or lower the signal
Outline: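 After a 24 h chemical exposure of primary human umbilical vein endothelial cells, Tissue Factor levels were quantified by ELISA.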

[7] = BSK_3C_uPAR: BioMAP Diversity Plus: 3C Assay for Urokinase-type plasminogen activator receptor (uPAR) Biomarker Activity (AID 2282998); details: BioMAP 3C HUVEC, uPAR biomarker ELISA; actives raise or lower the signal
Outline: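 HUVEC primary cells; 24 h post-dose; uPAR by ELISA; gain or loss of signal fitted bidirectionally vs DMSO baseline.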

[8] = BSK_3C_VCAM1: BioMAP Diversity Plus: 3C Assay for Vascular cell adhesion molecule 1 (VCAM1) Biomarker Activity (AID 2282999); details: BioMAP 3C HUVEC, VCAM1 ELISA, cytokine-stimulated; actives raise or lower the signal
Outline: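 Vascular primary endothelium (human umbilical vein) was exposed to chemicals and assayed 24 h later. VCAM-1 levels came from ELISA, with DMSO serving as baseline for bidirectional fitting.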

[9] = BSK_4H_Eotaxin3: BioMAP Diversity Plus: 4H Assay for Eotaxin 3 Biomarker Activity (AID 2283000); details: primary human endothelial cells (HUVEC); actives raise or lower the signal
Outline: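 Chemicals were added to human umbilical vein endothelium cultures, and Eotaxin-3 was quantified by ELISA at 24 h. Values were derived by bidirectional fitting with DMSO serving as negative control and activity baseline.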

[10] = target: human Peroxisome Proliferator-activated Receptor alpha (PPARa), PPARA (gene 5465) (UniProt Q07869); assay: ATG_PPARa_TRANS: Attagene TRANS-FACTORIAL HepG2 Assay for human Peroxisome Proliferator-activated Receptor alpha (PPARa) (AID 2283001; active = hit-call score of the fitted dose curve at least 0.9, where 1 is the maximum;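 as to AC50: potency for gain of reporter signal over DMSO so agonist or activator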)
Outline: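 Exposure: 24 h, transiently transfected HepG2 cells. Endpoint: GAL4-UAS reporter mRNA, RT-PCR with capillary electrophoresis fluorescence. Baseline: DMSO; increases fitted.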

[11] = BSK_3C_Proliferation: Cell Proliferation Assessment in the BioMAP Diversity Plus: 3C Assay (AID 2283006); details: primary human endothelial cells (HUVEC);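 as to AC50: potency may reflect either rise or fall in cell number versus DMSO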
Outline: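 HUVEC, sub-confluent; 48 h chemical exposure; 10% TCA fix, 0.1% SRB stain, A560 total protein. Gain or loss of signal fitted both directions vs DMSO control.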

[12] = target: Peroxisome proliferator-activated receptor gamma (Homo sapiens) (UniProt P37231); assay: ATG_PPARg_TRANS: Attagene TRANS-FACTORIAL HepG2 Assay for human Peroxisome Proliferator-activated Receptor-gamma (PPARg) (AID 2283007; active = hit-call score of the fitted dose curve at least 0.9, where 1 is the maximum)
Outline: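 Multiplexed reporter transcription units in HepG2, 24 h dosing, reporter transcripts quantified by fluorescent RT-PCR and capillary electrophoresis. Increase over DMSO scored.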

[13] = target: human RAR-related Orphan Receptor beta (RORb), RORB (gene 6096) (UniProt Q92753); assay: ATG_RORb_TRANS: Attagene TRANS-FACTORIAL HepG2 Assay for human RAR-related Orphan Receptor beta (RORb) (AID 2283010; active = hit-call score of the fitted dose curve at least 0.9, where 1 is the maximum)
Outline: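 HepG2, transient MRTU transfection (GAL4-UAS reporters, exogenous NR-Gal4 chimeras); 24 h compound exposure; total RNA → RT-PCR → 6-FAM primer extension → HpaI digest → CE fluorescence. Positive direction vs DMSO baseline.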

[14] = target: human Peroxisome Proliferator-activated Receptor delta (PPARd), PPARD (gene 5467) (UniProt Q03181); assay: ATG_PPARd_TRANS: Attagene TRANS-FACTORIAL HepG2 Assay for human Peroxisome Proliferator-activated Receptor delta (PPARd) (AID 2283002; active = hit-call score of the fitted dose curve at least 0.9, where 1 is the maximum)
Outline: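 Measured quantity: GAL4-UAS reporter transcript induction in HepG2 after 24 h chemical dosing, with NR-Gal4 chimeras supplied by transient transfection. Detection by RT-PCR and capillary electrophoresis; upward fit against DMSO.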

[15] = read-out: Intercellular Adhesion Molecule 1 (ICAM1), ICAM1 (gene 3383); assay: BSK_3C_ICAM1: BioMAP Diversity Plus: 3C Assay for Intercellular Adhesion Molecule 1 (ICAM1) Biomarker Activity (AID 2283003); details: primary human endothelial cells (HUVEC); actives raise or lower the signal
Outline: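 ELISA read-out of ICAM-1; HUVEC (primary human), 3C system, 24 h post-dosing; bidirectional fit vs DMSO baseline.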

[16] = target: Nuclear receptor subfamily 1 group I member 2 (Homo sapiens) (UniProt O75469); assay: ATG_PXR_TRANS: Attagene TRANS-FACTORIAL HepG2 Assay for human Pregnane X Receptor (PXR) (AID 2283008; active = hit-call score of the fitted dose curve at least 0.9, where 1 is the maximum)
Outline: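 HepG2 transfected (FuGene 6) with GAL4-UAS reporter units + PXR-Gal4 chimera; dosed 24 h. Total RNA → oligo(dT) RT → PCR → 6-FAM primer extension → HpaI cut → CE. Gain-of-signal vs DMSO.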

[17] = target: Retinoic acid receptor RXR-alpha (Homo sapiens) (UniProt P19793); assay: ATG_RXRa_TRANS: Attagene TRANS-FACTORIAL HepG2 Assay for human Retinoid X Receptor alpha (RXRa) (AID 2283012; active = hit-call score of the fitted dose curve at least 0.9, where 1 is the maximum)
Outline: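 Read-out: fluorescent reporter-transcript fragments quantified by capillary electrophoresis after RT-PCR. Transiently transfected HepG2 cells carrying GAL4-UAS reporters and NR-GAL4 chimeras were exposed to chemical for 24 h; activity scored as increase over DMSO.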

[18] = target: human Retinoic Acid Receptor gamma (RARg), RARG (gene 5916) (UniProt P13631); assay: ATG_RARg_TRANS: Attagene TRANS-FACTORIAL HepG2 Assay for human Retinoic Acid Receptor gamma (RARg) (AID 2283009; active = hit-call score of the fitted dose curve at least 0.9, where 1 is the maximum)
Outline: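 Readout: reporter transcript levels via RT-PCR, 6-FAM primer-extension labelling, HpaI digestion and capillary electrophoresis. Cells: HepG2 carrying transfected RARg-GAL4 chimera plus UAS reporter set. Dosing 24 h; DMSO negative control.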

Measured: AC50

Sequence of human Peroxisome Proliferator-activated Receptor alpha (PPARa), PPARA (gene 5465) (Q07869 whole entry, looked up, the tested form may be a part): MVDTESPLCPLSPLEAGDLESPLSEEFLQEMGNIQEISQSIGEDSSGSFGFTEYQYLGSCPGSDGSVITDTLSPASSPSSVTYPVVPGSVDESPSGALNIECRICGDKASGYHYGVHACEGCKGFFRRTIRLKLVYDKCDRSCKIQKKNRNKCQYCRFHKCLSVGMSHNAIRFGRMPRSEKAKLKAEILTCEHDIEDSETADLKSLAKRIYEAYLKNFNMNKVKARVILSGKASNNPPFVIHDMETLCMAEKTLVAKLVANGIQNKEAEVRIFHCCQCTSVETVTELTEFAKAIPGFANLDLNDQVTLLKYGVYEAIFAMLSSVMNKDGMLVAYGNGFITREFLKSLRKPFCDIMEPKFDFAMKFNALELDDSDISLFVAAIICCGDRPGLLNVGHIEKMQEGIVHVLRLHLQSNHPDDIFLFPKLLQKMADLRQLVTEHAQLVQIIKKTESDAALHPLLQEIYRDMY
Sequence of human Peroxisome Proliferator-activated Receptor delta (PPARd), PPARD (gene 5467) (Q03181 whole entry, looked up, the tested form may be a part): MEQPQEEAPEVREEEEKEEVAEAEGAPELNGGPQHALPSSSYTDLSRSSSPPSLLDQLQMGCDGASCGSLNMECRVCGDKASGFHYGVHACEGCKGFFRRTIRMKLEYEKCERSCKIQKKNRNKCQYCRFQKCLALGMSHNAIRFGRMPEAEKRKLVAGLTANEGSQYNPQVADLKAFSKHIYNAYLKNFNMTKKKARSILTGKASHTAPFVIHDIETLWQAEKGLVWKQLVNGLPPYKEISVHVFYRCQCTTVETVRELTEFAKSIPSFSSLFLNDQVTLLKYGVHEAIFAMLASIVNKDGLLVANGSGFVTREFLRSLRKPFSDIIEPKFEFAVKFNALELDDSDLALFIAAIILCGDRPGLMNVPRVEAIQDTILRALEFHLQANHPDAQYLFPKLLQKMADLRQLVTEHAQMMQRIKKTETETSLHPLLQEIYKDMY
Sequence of Cellular tumor antigen p53 (Homo sapiens) (P04637 whole entry, looked up, the tested form may be a part): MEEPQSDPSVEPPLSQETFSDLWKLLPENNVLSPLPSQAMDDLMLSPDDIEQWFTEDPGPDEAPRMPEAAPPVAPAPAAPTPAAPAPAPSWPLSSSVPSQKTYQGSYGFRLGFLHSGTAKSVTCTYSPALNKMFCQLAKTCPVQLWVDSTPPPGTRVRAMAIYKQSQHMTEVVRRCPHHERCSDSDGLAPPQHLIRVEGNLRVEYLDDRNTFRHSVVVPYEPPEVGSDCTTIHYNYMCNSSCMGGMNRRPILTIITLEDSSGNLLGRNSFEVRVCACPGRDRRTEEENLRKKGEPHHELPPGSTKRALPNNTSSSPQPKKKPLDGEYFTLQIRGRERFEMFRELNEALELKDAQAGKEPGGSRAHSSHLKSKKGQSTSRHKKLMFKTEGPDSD
Sequence of Peroxisome proliferator-activated receptor gamma (Homo sapiens) (P37231 whole entry, looked up): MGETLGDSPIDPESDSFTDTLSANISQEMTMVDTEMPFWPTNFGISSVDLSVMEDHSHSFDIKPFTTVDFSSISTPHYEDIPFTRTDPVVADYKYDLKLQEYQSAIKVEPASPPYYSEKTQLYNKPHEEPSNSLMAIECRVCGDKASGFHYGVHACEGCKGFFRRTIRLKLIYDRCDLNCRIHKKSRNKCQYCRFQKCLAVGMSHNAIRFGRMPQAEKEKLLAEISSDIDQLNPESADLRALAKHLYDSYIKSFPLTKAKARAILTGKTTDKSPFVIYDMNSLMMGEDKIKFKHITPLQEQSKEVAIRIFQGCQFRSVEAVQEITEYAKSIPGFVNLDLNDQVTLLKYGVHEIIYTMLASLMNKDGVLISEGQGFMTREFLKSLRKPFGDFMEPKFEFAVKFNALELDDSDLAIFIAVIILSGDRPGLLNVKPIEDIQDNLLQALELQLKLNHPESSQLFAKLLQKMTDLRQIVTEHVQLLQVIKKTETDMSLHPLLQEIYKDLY
Sequence of Nuclear receptor subfamily 1 group I member 2 (Homo sapiens) (O75469 whole entry, looked up, the tested form may be a part): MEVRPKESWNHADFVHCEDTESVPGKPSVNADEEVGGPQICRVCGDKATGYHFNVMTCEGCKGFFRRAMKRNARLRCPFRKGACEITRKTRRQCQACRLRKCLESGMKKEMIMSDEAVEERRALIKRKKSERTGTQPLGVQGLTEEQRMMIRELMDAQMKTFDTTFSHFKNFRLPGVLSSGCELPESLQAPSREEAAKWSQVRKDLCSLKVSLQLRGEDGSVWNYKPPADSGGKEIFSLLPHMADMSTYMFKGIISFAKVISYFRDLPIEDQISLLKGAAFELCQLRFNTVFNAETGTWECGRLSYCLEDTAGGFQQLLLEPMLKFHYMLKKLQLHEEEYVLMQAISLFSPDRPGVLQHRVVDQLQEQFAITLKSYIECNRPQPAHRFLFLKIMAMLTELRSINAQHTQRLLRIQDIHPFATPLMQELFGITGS
Sequence of Retinoic acid receptor RXR-alpha (Homo sapiens) (P19793 whole entry, looked up, the tested form may be a part): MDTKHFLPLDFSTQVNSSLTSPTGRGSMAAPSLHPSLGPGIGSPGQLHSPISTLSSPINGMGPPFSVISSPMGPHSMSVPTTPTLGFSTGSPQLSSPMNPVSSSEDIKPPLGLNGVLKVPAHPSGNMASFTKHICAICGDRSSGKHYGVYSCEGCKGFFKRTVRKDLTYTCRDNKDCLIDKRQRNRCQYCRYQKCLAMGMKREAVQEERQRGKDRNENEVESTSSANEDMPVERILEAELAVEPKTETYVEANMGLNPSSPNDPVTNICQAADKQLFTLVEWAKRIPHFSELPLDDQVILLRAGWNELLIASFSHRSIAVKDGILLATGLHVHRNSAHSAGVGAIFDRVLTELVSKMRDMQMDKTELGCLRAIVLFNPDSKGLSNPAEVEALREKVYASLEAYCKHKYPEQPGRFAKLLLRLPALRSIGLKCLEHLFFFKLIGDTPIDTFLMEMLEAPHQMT
Sequence of Myc proto-oncogene protein (Homo sapiens) (P01106 whole entry, looked up): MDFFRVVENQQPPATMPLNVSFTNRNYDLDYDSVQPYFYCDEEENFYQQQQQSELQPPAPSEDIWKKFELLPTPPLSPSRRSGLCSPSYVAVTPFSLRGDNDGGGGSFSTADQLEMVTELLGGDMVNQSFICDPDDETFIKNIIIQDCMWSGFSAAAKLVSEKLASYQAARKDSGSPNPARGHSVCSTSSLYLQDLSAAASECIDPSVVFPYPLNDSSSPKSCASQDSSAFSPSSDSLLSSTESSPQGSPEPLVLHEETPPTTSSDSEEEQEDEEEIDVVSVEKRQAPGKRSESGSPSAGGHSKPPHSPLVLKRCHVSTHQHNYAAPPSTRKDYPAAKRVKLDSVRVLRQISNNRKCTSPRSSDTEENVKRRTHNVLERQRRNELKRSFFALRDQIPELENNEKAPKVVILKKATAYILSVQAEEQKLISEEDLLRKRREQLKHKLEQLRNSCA
Sequence of human RAR-related Orphan Receptor beta (RORb), RORB (gene 6096) (Q92753 whole entry, looked up, the tested form may be a part): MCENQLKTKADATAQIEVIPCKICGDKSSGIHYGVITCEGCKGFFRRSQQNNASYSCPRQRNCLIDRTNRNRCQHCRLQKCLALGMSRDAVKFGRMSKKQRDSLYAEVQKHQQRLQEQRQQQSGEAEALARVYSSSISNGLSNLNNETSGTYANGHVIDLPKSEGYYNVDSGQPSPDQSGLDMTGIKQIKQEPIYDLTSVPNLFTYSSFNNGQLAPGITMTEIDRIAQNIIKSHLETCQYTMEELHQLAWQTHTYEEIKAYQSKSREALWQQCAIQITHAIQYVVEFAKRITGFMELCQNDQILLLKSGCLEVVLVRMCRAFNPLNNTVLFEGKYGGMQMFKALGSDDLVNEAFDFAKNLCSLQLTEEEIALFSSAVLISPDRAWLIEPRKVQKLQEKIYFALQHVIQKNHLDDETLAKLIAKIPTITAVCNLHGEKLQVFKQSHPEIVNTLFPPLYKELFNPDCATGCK
Sequence of human Retinoic Acid Receptor gamma (RARg), RARG (gene 5916) (P13631 whole entry, looked up, the tested form may be a part): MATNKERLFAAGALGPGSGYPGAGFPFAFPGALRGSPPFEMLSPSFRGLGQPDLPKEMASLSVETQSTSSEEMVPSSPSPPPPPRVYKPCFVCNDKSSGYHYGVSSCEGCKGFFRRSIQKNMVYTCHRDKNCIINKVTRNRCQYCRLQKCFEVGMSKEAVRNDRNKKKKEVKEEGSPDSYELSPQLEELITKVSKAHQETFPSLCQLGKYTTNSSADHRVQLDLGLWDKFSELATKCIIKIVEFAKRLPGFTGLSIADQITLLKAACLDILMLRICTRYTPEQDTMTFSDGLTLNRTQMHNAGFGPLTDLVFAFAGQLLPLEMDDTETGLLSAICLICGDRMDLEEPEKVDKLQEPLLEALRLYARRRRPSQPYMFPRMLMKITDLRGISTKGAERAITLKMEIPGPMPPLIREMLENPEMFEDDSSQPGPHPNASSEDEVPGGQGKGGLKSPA

C=CC(=O)NCNC(=O)C=C
active: [2] 100 µM | [3] 61.1 µM
not listed: [14] | [15] | [16] | [17] | [18]
inactive: all other assays above

ClC(Cl)=C(c1ccc(Cl)cc1)c1ccc(Cl)cc1
active: [1] 169 µM and 129 µM | [3] 50.7 µM [middle of 4 runs] | [4] 145 µM and 152 µM and 154 µM | [6] 29.4 µM | [7] 33.4 µM | [9] 31.2 µM | [10] 26.2 µM | [15] 34 µM | [16] 6.11 µM [middle of 4 runs]
inactive: [1] | [2] | [4] | [5] | [10] | [14] | [12] | [13] | [17]

CCOC(=O)C(O)(c1ccc(Cl)cc1)c1ccc(Cl)cc1
active: [6] 33.5 µM | [7] 31.7 µM | [8] 34.7 µM | [9] 34.6 µM | [15] 37.9 µM | [11] 30.1 µM | [12] 11.1 µM | [16] 18.3 µM
inactive: [1] | [2] | [3] | [4] | [5] | [14] | [18] | [17]
